Screening results (PubChem BioAssay)
Compounds with a hit are over-represented: about 1.4% of the library has one in this group of screens.
UHRF1 binding: blocks human UHRF1 binding to methylated DNA. AID 687016. Q96T88. inhibition, % at 4.4 µM. UHRF1 binding to methylated oligo, TR-FRET. actives 0.75% (n = 370,000); in the data active means inhibition above about 21%;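 further: UHRF1 SRA domain binding a hemimethylated CpG hairpin DNA probe; 0% = median of test compound wells and 100% = reference inhibitor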
MBD2 DNA inh: inhibitors of human MBD2 binding to methylated oligonucleotide; TR-FRET; actives 0.31% (n = 370,000); inhibition, % at 4.4 µM; AID 686964; Q9UBB5; in the data active means inhibition above about 13%
LEDGF integ inh: blocks HIV-1 LEDGF/p75-dependent DNA integration. actives 0.64% (n = 370,000). TR-FRET IN-LEDGF/p75 DNA integration, Eu/Cy5. AID 743269. inhibition, % at 3.7 µM;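 active means inhibition above the screen-wide mean plus 3 SD, cut at about 13% in these data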;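 further: signal is the Cy5 over europium emission ratio at 671 and 618 nm; 0% = plate median of compound wells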
CASP6 VEID inh: caspase-6 (human) enzyme inhibition | P55212 | purified caspase-6, Z-VEID-R110 cleavage fluorescence | inhibition, % at 12.5 µM | actives 0.53% (n = 350,000);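 active means mean inhibition across replicates at least about 35%, with every replicate also reaching that limit, limit read from the data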;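 further: 0% = median of neutral control wells and 100% = no fluorescence left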
Target sequence (P55212 24-179 limits assumed): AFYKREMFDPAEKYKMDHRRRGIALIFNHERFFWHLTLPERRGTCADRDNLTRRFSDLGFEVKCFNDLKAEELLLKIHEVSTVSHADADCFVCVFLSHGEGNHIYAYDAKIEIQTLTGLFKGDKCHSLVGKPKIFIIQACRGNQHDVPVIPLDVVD
Target sequence (P55212 194-293 limits assumed): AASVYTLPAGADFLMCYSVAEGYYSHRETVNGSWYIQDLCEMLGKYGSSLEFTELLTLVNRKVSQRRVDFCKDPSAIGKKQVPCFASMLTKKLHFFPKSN
An asterisk follows results filed as active; / = no result given.

SMILES	UHRF1 binding	MBD2 DNA inh	LEDGF integ inh	CASP6 VEID inh
CNC[C@@H]1Oc2ccc(NS(C)(=O)=O)cc2CC(=O)N([C@H](C)CO)C[C@H]1C	/	/	/	-1
Nc1ccc(N2CCN(c3ccc(F)cc3)CC2)cc1	0	-8	5	-5
Cc1cc(-n2nnc3ccccc32)nc2ccccc12	-2	4	0	55*
C[C@H](CO)N1C[C@H](C)[C@@H](CN(C)C(=O)c2cnccn2)Oc2ncc(C#CCN(C)C)cc2C1=O	/	/	/	-2
CN1C(=O)c2cc(NC(=O)Cc3ccccc3)ccc2OC[C@@H]2O[C@H](CC(=O)NC3CCC3)CC[C@H]21	/	/	/	-1
COc1ccc(/C=C/C(=O)NCc2cccnc2)cc1	-4	-4	3	2
CCN(Cc1ccccc1OC)CC1CCCN(CCc2cccc(OC)c2)C1 (configuration not stated)	4	4	-4	-9
CCCn1nc2cc(C(=O)NCc3ccc(OC(F)(F)F)cc3)ccc2c1OCC	0	0	0	2
COc1ccc(-n2c(NNC(C)=O)nc3sc4c(c3c2=O)CCCC4)cc1	-2	4	2	69*
Cc1cc(C)nc(N2CCN(S(=O)(=O)c3ccc(F)cc3)CC2)n1	-1	-3	0	38*
COc1ccccc1NC=C1C(=O)OC(C)(C)OC1=O	5	7	2	/
O=C(O)c1ccccc1C(=O)c1ccc(Sc2ccc(Cl)cc2)c([N+](=O)[O-])c1	21*	0	1	9
Cc1c(C(=O)NCCN2CCOCC2)oc2ccccc12	3	-3	5	/
C=CCN(CC=C)Cc1cc(=O)oc2ccc3ccccc3c12	-4	4	4	2
COc1ccccc1/C=C/C(=O)Oc1cccc2cccnc12	-2	-1	-3	3
CC(C)CCn1c(=O)c2ccccc2n2c(CCC(=O)NCC3CCCO3)nnc12 (configuration not stated)	6	-2	-1	38*
CC(C)N=C(Nc1ccccc1)c1cccnc1	0	-2	-4	/
Nc1ccccc1Sc1ccc(C(=O)c2ccccc2C(=O)O)cc1[N+](=O)[O-]	9	-5	5	46*
COc1cccc(-c2ccc([C@@H]3[C@H](CO)N(C(C)=O)C34CN(C(C)=O)C4)cc2)c1	/	/	/	2
COc1ccc(C#Cc2ccc3c(c2)[C@@H]2[C@@H](CCN2S(=O)(=O)c2ccccc2C)[C@@H](CO)N3)cc1	/	/	/	-2
COc1ccc(S(=O)(=O)Nc2cccc3c2O[C@@H](CN(C)S(=O)(=O)c2cn(C)cn2)[C@H](C)CN([C@@H](C)CO)C3=O)cc1	/	/	/	1
CN1N=C(N)c2cn(C3OC(COP(=O)(O)O)C(O)C3O)c3ncnc1c23 (configuration not stated)	-3	-8	-5	46*
CC(=O)N1[C@@H]2c3ccc(C4=CCCCC4)c(=O)n3C[C@H]1[C@H](CO)[C@H]2C(=O)N[C@@H](C)c1ccccc1	/	/	/	-1
CCCC#Cc1ccc2c(c1)O[C@@H](CN(C)Cc1ccc3c(c1)OCO3)[C@H](C)CN([C@@H](C)CO)S2(=O)=O	21*	12	-5	-1
C[C@H](CO)N1C[C@H](C)[C@@H](CN(C)C(=O)NC2CCCCC2)Oc2ccc(NC(=O)CCC(F)(F)F)cc2CC1=O	/	/	/	1
SMILES	UHRF1 binding	MBD2 DNA inh	LEDGF integ inh	CASP6 VEID inh
C[C@H]1CN([C@@H](C)CO)C(=O)c2cccc(NS(=O)(=O)c3cn(C)cn3)c2O[C@H]1CN(C)Cc1ccc(C(=O)Nc2ccccc2N)cc1	/	/	/	1
CCOc1ccccc1N1CCN(C(=O)[C@@H]2CCCN2C2=NS(=O)(=O)c3ccccc32)CC1	40*	4	-5	-6
CC(C)N=C(Nc1cccnc1)c1ccccc1	-5	-6	1	39*
O=C(CCN1C(=O)/C(=C\C=C\c2ccccc2)SC1=S)Nc1ccc(C(=O)O)cc1	3	-2	5	49*
Cc1cc(C)c(S(=O)(=O)/N=C2\C=C(NS(=O)(=O)c3ccccc3)C(=O)c3ccccc32)c(C)c1	2	1	-1	19
COc1cc(C(C)=O)ccc1OCc1cn(CC(=O)c2ccc(O)cc2)nn1	21*	7	8	12
Cc1cccc(S(=O)(=O)N2C[C@@H](O)COC[C@H]3O[C@@H](CC(=O)NCc4ccncn4)CC[C@@H]32)c1	/	/	/	0
O=C(Nc1nncs1)c1cccnc1Cl	25*	10	-1	/
CCS(=O)(=O)N1CCN(c2ccc(S(=O)(=O)N3CCOCC3)cc2)CC1	31*	5	-3	-1
CN(C)c1ccc2c(c1)[C@@H]1C[C@@H](CC(=O)N3CCOCC3)O[C@@H](CO)[C@@H]1O2	/	/	/	55*
N#C[C@@H]1[C@@H](c2ccc(-c3cccc(F)c3)cc2)[C@@H](CO)N1S(=O)(=O)c1cccc(F)c1	/	/	/	-4
O=C(N/N=C/c1ccc[nH]1)c1ccccc1O	1	1	0	60*
CCCCN1C(=O)C(=O)NC[C@@H]1CC1CCCCC1	48*	10	6	-2
CC(C)CNC(=S)N1CCC(NC(=O)c2ccco2)CC1	23*	2	-4	-6
C[C@H](CO)N1C[C@H](C)[C@H](CN(C)C(=O)CN2CCOCC2)Oc2ncc(/C=C/c3ccccc3)cc2C1=O	/	/	/	-6
C[C@@H]1CN([C@@H](C)CO)C(=O)c2cc(NC(=O)Nc3cccc4ccccc34)ccc2O[C@H]1CN(C)C(=O)Nc1cccc2ccccc12	/	/	/	1
COc1ccc2nccnc2c1[N+](=O)[O-]	30*	-6	5	-1
COc1cc2c(cc1OC)C(C1C(=O)CC(C)CC1=O)N(C(=O)CCl)CC2 (configuration not stated)	32*	-5	2	6
Cc1cccnc1NC(=O)c1ccc2c(c1)OCO2	-1	0	-2	0
COC(=O)C(=O)C1CCc2c(Cl)cc(OC)c(OC)c2C1=O (configuration not stated)	3	-4	4	79*
CC(C)C[C@@H](CN1CCC[C@@H]1CN1C(=O)C(=O)NC[C@@H]1Cc1ccccc1)N1C[C@H](Cc2ccccc2)N(CC2CCCCC2)C(=O)C1=O	54*	4	-3	2
CC(CNC(=O)CC[C@H]1O[C@@H](n2cnc3c(NC(=O)c4ccccc4)ncnc32)[C@H](O)[C@@H]1O)c1ccccc1 (some centres not stated)	27*	0	1	/
CC1CCN(S(=O)(=O)c2ccc3c(c2)N(CC(=O)NCc2cccnc2)C(=O)CS3)CC1	22*	8	1	1
COc1cc(C(=O)OCC(=O)c2cc(C)n(CC3CCCO3)c2C)cc(OC)c1C (configuration not stated)	21*	4	-1	5
Cc1nnc(NS(=O)(=O)c2ccc(N=Nc3ccc(N)nc3N)cc2)s1	-10	-18	-5	68*
